# Assay outcomes: PubChem, National Center for Advancing Translational Sciences (NCATS)
# In the library only some 21% were active in any assay of this set; here they are far more common.
# NS1 function inh – inhibitors of influenza NS1 protein function; actives 0.4% (n = 270,000); Potency, µM (titrated, usually from 46.1 µM), for the others: at the top dose activity, positive = more growth; calls by dose curve; further: potency means the concentration at half of the fitted maximal effect; actives are rising curves; nearly all actives have a fitted effect of over 50% in size
#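 Read-out: OD600 growth recovery of NS1-expressing budding yeast. Cells grown overnight at 30C in -URA glucose medium, washed, resuspended and diluted 1:100 in 2% galactose assay medium, pH 6.0. Same strain lacking NS1 served as positive control.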
# Pf growth 48h – P. falciparum growth inhibition at 48 hours (one generation); P. falciparum luciferase growth in erythrocytes, 48 h; Potency, µM (titrated, usually from 28.7 µM), for inactives: top-dose activity change, negative = inhibition, most hits filed as inhibitors; actives 5.9% (n = 310,000); AID 504832; further: potency means the concentration at half of the fitted maximal effect; on the % scale 0 is the no-effect control and ±100 the full control effect
#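 Luminescence readout; reporter = integrated firefly luciferase in P. falciparum. RBC culture at 2% hematocrit, 0.1% parasitemia final, 37 C/5% CO2; decreased signal taken as growth inhibition.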
# Pf growth 96h – P. falciparum growth inhibition at 96 hours; P. falciparum luciferase reporter growth, 96 h; Potency, µM (doses to about 28.7 µM), without a hit: at the top dose activity change, negative = inhibition, most hits filed as inhibitors; actives 6.9% (n = 320,000); AID 504834; further: potency means the concentration at half of the fitted maximal effect; on the % scale 0 is the no-effect control and ±100 the full control effect
#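 Readout is luminescence from an integrated firefly luciferase in P. falciparum. Red cells, 2% hematocrit and 0.05% parasitemia final, were cultured with compound through two parasite generations (96 hours) at 37 C, 5% CO2.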
# Giardia FBPA inh – blocks Giardia fructose-bisphosphate aldolase activity | purified Giardia FBPA | AID 2451 | actives 0.71% (n = 290,000) | A8B2U2 | Potency, µM (titrated, usually from 59.6 µM), for the others: at the top dose activity, negative = inhibition, hits mostly inhibitors; further: potency means the concentration at half of the fitted maximal effect; on the % scale 0 is the no-effect control and ±100 the full control effect; nearly all actives have a fitted effect of over 55% in size
# Target sequence (A8B2U2 whole entry, looked up): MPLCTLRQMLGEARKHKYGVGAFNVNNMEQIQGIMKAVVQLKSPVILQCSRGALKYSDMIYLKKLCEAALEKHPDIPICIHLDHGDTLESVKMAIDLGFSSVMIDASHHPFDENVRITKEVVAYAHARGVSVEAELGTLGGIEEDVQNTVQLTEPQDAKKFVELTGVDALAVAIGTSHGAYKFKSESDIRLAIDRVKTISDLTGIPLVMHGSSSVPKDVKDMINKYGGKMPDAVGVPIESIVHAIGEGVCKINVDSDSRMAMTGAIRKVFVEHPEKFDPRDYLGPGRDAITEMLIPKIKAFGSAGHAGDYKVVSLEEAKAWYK
#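 40 nM FBPA preincubated 10 min at RT with compound (up to 57.5 uM final), then substrate plus GAPDH/TPI/NAD/arsenate coupling and diaphorase/resazurin added. Fluorescence read after 20 min at RT, 525/598 nm.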
# Shiga toxin inh – inhibitors of Shiga toxin in Vero cells | inhibition, % at 38.7 µM | Vero cells, Shiga toxin protein synthesis inhibition reporter | actives 9.2% (n = 290,000); in the data active means inhibition mostly above about 28%, no sharp cut-off; inactive means mostly below about 43%; further: 0% is about no effect
# CHX counter – affects cycloheximide protein synthesis inhibition readout, counter-screen. cell reporter, cycloheximide protein synthesis inhibition counterscreen. max response, %. actives 12% (n = 300,000). AID 2314; in the data active means max response mostly above about 13%, no sharp cut-off; inactive means mostly below about 14%; further: read at 38.3 µM for the half of the compounds with a filed dose; 0% is about no effect
# * hit, by the source's call; i = inactive; ? = inconclusive; · = no result given; [ ] = another dose, or the depositor's remark. Unless noted, the call rests on the fitted dose curve; in most records, active means well fitted curve in the direction sought with a large enough effect; inconclusive means small, poorly fitted or top-dose-only effect, or another doubt; inactive means no such curve, though single readings can be large; an effect the other way counts as inactive or inconclusive.
SMILES,NS1 function inh,Pf growth 48h,Pf growth 96h,Giardia FBPA inh,Shiga toxin inh,CHX counter
CC(=O)c1c(C)oc2ccc(OCc3ccccc3)cc12,-47.4%,53.1%,43.0%,-7.4%,62.8*,30.7*
Cc1ccc(C)c(N2CCN(c3ncccc3[N+](=O)[O-])CC2)c1,-1.9%,?,?,2.0%,-11.3,-3.4
COc1ccc(/C=N/NC(=O)c2cccc(NC(=O)c3ccccc3Cl)c2)cc1OC,·,1.4%,-16.4%,6.3%,-2.8,4.1
CCOC(=O)C1=C(C)NC(SC)=C(C#N)C1CC(C)C (stereo not given),3.7%,1.65µM*,?,-8.7%,-16.9,-0.9
CCN1CCN(c2cc(C)c3cc(NC(=S)NCCN(C)C)ccc3n2)CC1,-2.5%,?,70.0%,10.6%,-5.0,2.2
O=C1c2ccccc2NC(c2c(Cl)cccc2Cl)N1Cc1ccccc1 (stereo not given),?,13.1µM*,-19.1%,-0.9%,-8.0,3.7
Cc1ccc(Nc2nnc(SCC(=O)c3c(N)n(C4CC4)c(=O)[nH]c3=O)s2)cc1C,·,-22.5%,?,·,·,·
COc1ccc(C(=O)C2CCCN(Cc3cccn3-c3ccccn3)C2)cc1F (stereo not given),-1.0%,9.28µM*,-10.9%,7.6%,-13.6,1.6
COC(=O)[C@@]1(Cc2ccc(F)cc2)[C@H]2c3cc(C(=O)N(C)C)n(CCCNc4ccc(C(F)(F)F)cc4Cl)c3C[C@H]2CN1C(=O)c1ccccc1,·,·,·,-10.9%,·,·
O=C(Nc1ccc(Nc2ccccc2)cc1)c1ccccc1F,-31.9%,56.7%,i,-0.2%,73.8*,33.2*
Cc1cc(NC(=O)CSc2nnc3ccccn23)no1,-1.5%,9.4%,?,1.6%,-10.5,-1.7
CC1=C(C(=O)Nc2ccccc2)C(c2ccco2)C(C#N)=C(SCC(=O)Nc2cccc(C)c2C)N1 (stereo not given),?,2.62µM*,?,-4.5%,27.1,0.7
COc1cccc(C(=O)C2CCCN(Cc3ccon3)C2)c1 (stereo not given),-1.1%,7.6%,?,0.6%,0.9,7.3
Cc1nc(/C=C/c2ccccc2)cc(/C=C/c2ccccc2)n1,0.1%,?,·,-0.3%,63.4*,29.6*
Cn1c(-c2ccc(CN3CCCCC3)o2)nc2ccccc21,3.8%,86.9%,289.7%,-0.6%,84.0*,25.6*
O=C(c1ccco1)N1CCCC(N2CCN(c3cccc(C(F)(F)F)c3)CC2)C1 (stereo not given),-11.3%,10.4µM*,14.9%,·,-2.5,-1.0
O=C(Nc1ccc2c(c1)OCO2)c1cn(Cc2ccc(F)cc2)nn1,0.1%,39.2%,?,0.9%,41.8*,18.1
Cc1ccsc1/C=N/NC(=O)c1ccco1,1.8%,25.0%,31.6%,-2.2%,46.3*,24.2*
COc1ccc(C2CC(=O)c3cnn(-c4nc(C)cc(C)n4)c3C2)cc1 (stereo not given),·,?,?,7.5%,-5.7,-4.5
O=C(CCl)N(Cc1ccccc1)c1ccccc1,·,10.4µM*,?,-0.6%,6.4,26.0*
O=C(Nc1ccc2ccccc2c1)c1nn(C23CC4CC(CC(C4)C2)C3)cc1Br,2.3%,?,?,9.8%,-7.3,9.8
C[C@H]1Cc2c(-c3ccccc3)nc3c(c2CO1)CN(S(=O)(=O)c1ccc(C#N)cc1)CC3,·,·,·,4.9%[12.9 µM],·,·
COc1ccc(OC)c(CN2CCN(CCc3ccccc3)C(CCO)C2)c1 (stereo not given),1.6%,-11.3%,13.1µM*,5.3%,2.3,-2.5
N#Cc1cn(Cc2cccc(Cl)c2)c2ccccc12,-43.2%,9.28µM*,5.6%,8.2%,5.2,-2.6
COC(=O)[C@@]1(Cc2ccc(F)cc2)[C@H]2c3cc(C(=O)N4CCCC4)n(CCN4CNCC4=O)c3C[C@H]2CN1C(=O)c1ccccc1,·,·,·,-2.7%,·,·
SMILES,NS1 function inh,Pf growth 48h,Pf growth 96h,Giardia FBPA inh,Shiga toxin inh,CHX counter
COc1ccc(CNc2ncnc3ccc(-c4cccc(NS(C)(=O)=O)c4)cc23)c(OC)c1,·,·,·,1.0%,·,·
Cc1ccc(CSCC(=O)Nc2cc(S(=O)(=O)N3CCOCC3)ccc2OC(C)C)cc1,·,10.4µM*,6.57µM*,·,·,·
COc1ccccc1OCCCn1cc(C#N)c2ccccc21,2.4%,36.2%,·,19.9µM*,33.9*,26.7*
COc1ccc(C(=O)Nn2cnc3ccccc3c2=O)c(OC)c1,7.9%,241.4%,462.2%,-0.8%,39.0*,25.6*
CCN(CC)c1ccc(NC(=O)c2ccccc2F)cc1,7.5%,41.3%,46.3%,-9.3%,71.2*,37.8*
COc1ccc(C2C(=O)c3ccccc3C2=O)cc1,0.1%,?,?,6.2%,22.6,8.6
COc1cccc([C@@H]2Oc3ccc(OC)cc3[C@H](O)[C@H]2O)c1,·,·,·,3.1%,·,·
CC(C)(C)OC(=O)NCCC(=O)N/N=C/c1ccc2ncccc2c1,-5.6%,-16.8%,-12.1%,6.5%,24.8,-1.1
CC1(C)c2ssc(=S)c2-c2ccccc2N1C(=O)c1ccco1,7.2%,?,1.04µM*,11.8%,2.1,0.8
CCOc1ccc(NC(=O)Cn2cc(C(=O)CC)c3ccccc32)cc1,1.0%,-11.7%[0.00184 µM],-5.4%,1.7%,-7.0,-6.3
CC(=O)c1cccc(NC(=O)N2CCCC2C(=O)Nc2ccc3c(c2)OCO3)c1 (stereo not given),1.7%,-5.0%,-0.8%,-2.8%,-11.1,-1.4
CCOc1ccc(C(=O)NC2=NCCS2)cc1,0.4%,78.5%,139.2%,0.9%,82.9*,27.5*
COC(=O)C(Cc1cnc(Cl)s1)(C(=O)OC)c1ccc([N+](=O)[O-])cc1[N+](=O)[O-],-1.2%,-25.8%,·,-10.4%,-24.7,-4.7
O=C1c2ccccc2C(=O)c2[nH]c(=O)[nH]c21,8.0%,·,1.65µM*,?,3.9,-1.8
Cc1ccc(S(=O)(=O)N2CCN(C(=O)CCC(=O)NCc3cccc(C(F)(F)F)c3)CC2)cc1,·,?,-16.0%,·,·,·
COC(=O)c1cccc(NC(=O)C2COc3ccccc3O2)c1C (stereo not given),-3.4%,25.2%,27.6%,-0.2%,53.9,19.6
COC(=O)c1ccc(N=NN2CCCCC2)cc1,-13.0%,148.1%,-14.7%,4.1%,126.6*,37.7*
Cc1ccccc1N(Cc1cc(=O)[nH]c2ccccc12)C(=O)CCl,5.3%,4.65µM*,1.85µM*,-9.6%,0.4,9.9
Cc1ccc(NC(=O)Nc2nnc(CSCCOc3ccc(Cl)cc3)s2)cc1,10.6%,-12.0%,?,3.3%,-4.1,-5.5
O=c1cccc2n1CC1CC2CN(Cc2c(F)cccc2Cl)C1 (stereo not given),3.3%,-13.9%,9.28µM*,-8.4%,13.7,-2.0
Cc1noc(C)c1COc1ccc(C(=O)NCC(c2c(F)cccc2Cl)N(C)C)cc1 (stereo not given),·,?,9.28µM*,·,·,·
